High-throughput results (PubChem)
Only some compounds are listed: those with a hit (about 3.7% of all), similar ones and a draw of the others.
Nrf2 block = Nrf2 qHTS screen for inhibitors; A549 ARE-Fluc reporter, luciferase luminescence, 18-24 h; Potency, µM (titrated, usually from 46 µM), usual class: inhibitors; hit rate 2.1% among 360,000; AID 504444, 2011; note: nearly all actives have a fitted effect of over 60% in size
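Concentration-response testing used A549 ARE_Fluc cells at 5000 cells/well. Following an 18-24 h compound incubation, viability was read by fluorescence (Ex 405/Em 525) and luciferase output by luminescence.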
Nrf2 activator = qHTS of Nrf2 Activators; AID 624171, 2012; hit rate 0.31% among 410,000; Potency, µM (titrated, usually from 46.1 µM), most hits filed as activators; AREc32 ARE-luciferase reporter (MCF7-derived line), luminescence, 24 h; note: nearly all actives have a fitted effect of over 65% in size
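AREc32 cells carrying an ARE-driven firefly luciferase, 1000 cells/well in OPTI-MEM with 5% FBS, dosed after overnight attachment and incubated 24 hr at 37 deg C. Steady-Glo luminescence read after 30 min at RT.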
A549 viability = Nrf2 qHTS screen for inhibitors: counterscreen for cytotoxicity; A549 ARE-Fluc cells, CellTiter-Fluor viability, 18-24 h; Potency, µM (titrated, usually from 46 µM), usual class: inhibitors; AID 504648, 2011; hit rate 0.16% among 390,000
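A549 ARE-Fluc cells in 5% FBS OPTI-MEM, 5000 cells/well, rested 2 h then exposed to compounds in concentration-response for 18-24 h at 37 °C. Viability by CellTiter-Fluor fluorescence (Ex 405/Em 525) after 30 min; luciferase luminescence (BugLite, 15 min, RT) read afterwards.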
ELG1 DNA repair = qHTS screen for small molecules that inhibit ELG1-dependent DNA repair in human embryonic kidney (HEK293T) cells expressing luciferase-tagged ELG1; hit rate 2.3% among 330,000; AID 504467, 2011; Potency, µM (titrated, usually from 46.1 µM), hits mostly inhibitors; HEK293T ELG1-luciferase reporter, luminescence, 16 h; DNA damage induced by 5-fluorouridine; note: nearly all actives have a fitted effect of over 55% in size
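Cells (2,000 per well) received 5-fluorouridine plus test compound or DMSO and were incubated 16 hr at 37 °C, 5% CO2. Luciferase activity was read by luminescence 30 min after ONE-Glo addition; signal suppression marked inhibition of damage-induced ELG1 function.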
Each line names hits and unclear results; the compound was inactive in the other large screens. Calls come from the whole dose curve; as a rule, active = well fitted curve in the direction sought with a large enough effect; inconclusive = small, poorly fitted or top-dose-only effect, or another doubt; inactive = no such curve, though single readings can be large; an effect the other way counts as inactive or inconclusive.

c1cncc(-c2nc(NCc3ccc4c(c3)OCO4)c3ccccc3n2)c1	A549 viability inconclusive, ELG1 DNA repair 20.6µM
O=C(Nc1cc(S(=O)(=O)Nc2ccccc2Cl)ccc1O)c1cc2c(s1)CCCC2	none
O=C(CSc1nnc(Cc2ccccc2)o1)Nc1ccccc1	none
CCN(CC(=O)Nc1ccc(OC)cc1)CC(=O)N1CC(=O)Nc2ccccc21	none
CNc1nc2c(c(=O)n(C)c(=O)n2C)n1CCCc1ccccc1	Nrf2 block inconclusive, ELG1 DNA repair inconclusive
CCCOc1ccc(C(=O)Nc2ccc(S(=O)(=O)NC3=NCCCCC3)cc2)cc1	Nrf2 block 18.4µM, ELG1 DNA repair inconclusive
Cc1c(NC(=O)/C(C#N)=C/c2ccc(-c3ccc(Cl)c(Cl)c3)o2)c(=O)n(-c2ccccc2)n1C	Nrf2 block inconclusive, A549 viability inconclusive, ELG1 DNA repair 21µM
COC(CNC(=O)C(=O)Nc1cc2c3c(c1)CCN3C(=O)CC2)OC	ELG1 DNA repair inconclusive
CN(C)S(=O)(=O)N1CCC(Oc2ccc(C(=O)N3C[C@H]4CC[C@H]3C4)cc2)CC1	Nrf2 block inconclusive, ELG1 DNA repair 13µM
COc1ccc2c(c1)C(=O)CCC2c1ccccc1 (stereo not given)	none
O=C(c1ccc([N+](=O)[O-])s1)N1CCN(c2ccccn2)CC1	Nrf2 block inconclusive, ELG1 DNA repair inconclusive
CCOC(=O)N1CCN(c2nc(C(F)(F)F)nc3c(C)cc(C)cc23)CC1	Nrf2 block 23µM (no result: ELG1 DNA repair)
COc1ccc(CCNc2ncnc3nc[nH]c23)cc1	Nrf2 block 15µM (no result: Nrf2 activator, ELG1 DNA repair)
CCOC(=O)[C@@H]1[C@H]2COc3cc(OC)ccc3[C@@H]2N2C(=O)N(c3ccc(C(F)(F)F)cc3)C(=O)[C@@]12C	none
O=C(CN1C(=O)COc2ccc(S(=O)(=O)N3CCOCC3)cc21)N1CCN(c2ccc(Cl)cc2)CC1	none (no result: ELG1 DNA repair)
COc1ccc2nc(NC(=O)c3cccc(OCc4c(C)noc4C)c3)sc2c1	Nrf2 block inconclusive, A549 viability inconclusive, ELG1 DNA repair 26µM
COc1ccc(S(=O)(=O)Cc2ccc(C(=O)NCc3cccnc3)o2)cc1	ELG1 DNA repair 14.6µM
Cc1cc(C)n2nc(SCC(=O)NC3CCCCC3C)nc2n1 (stereo not given)	Nrf2 block inconclusive
O=C(/C=C/c1c(F)cccc1Cl)c1ccc(O)cc1	Nrf2 activator 13µM
Cc1cc2c(s1)c1cnn(Cc3ccc(C(F)(F)F)cc3F)c(=O)c1n2C	none (no result: Nrf2 activator, ELG1 DNA repair)
Cc1cc2c(cc1S(=O)(=O)N1CCc3ccccc31)NC(=O)CO2	Nrf2 block 23.1µM, A549 viability inconclusive
Cc1ccc2[nH]c(=O)c(CN(CCN3CCOCC3)C(=O)Nc3ccccc3F)cc2c1	ELG1 DNA repair 16µM
N/C(=N\OC(=O)c1ccco1)c1ccccc1	Nrf2 block inconclusive, Nrf2 activator 18µM, ELG1 DNA repair inconclusive
CCC(Sc1nc(N)c(NC(=O)c2ccc(OC)cc2)c(=O)[nH]1)C(=O)O (stereo not given)	ELG1 DNA repair inconclusive
Cc1ccccc1CN1CCN(C(=O)c2cc(-c3ccncc3)nc3ccccc23)CC1	none
COC(=O)c1cc(Cc2ccc(N)c(C(=O)OC)c2)ccc1N	none
CSCCC(NS(=O)(=O)c1ccc2c(c1)OCCO2)C(=O)N(C)Cc1ccc(F)cc1 (stereo not given)	ELG1 DNA repair inconclusive
O=C(Nc1ccncc1)c1ccccc1F	Nrf2 block inconclusive, ELG1 DNA repair 10µM
N#CCc1ccccc1C(=O)OCC(=O)N(Cc1ccccc1)Cc1ccccc1	ELG1 DNA repair inconclusive
c1cncc(CNc2ncnc3ccc(-c4ccc5c(c4)OCO5)cc23)c1	none
COc1cc(NC(=O)c2ccco2)c(OC)cc1NC(=O)CCC(=O)Nc1cc(C)ccc1C	Nrf2 block inconclusive, ELG1 DNA repair inconclusive
COc1ccc(/C=C/C(=O)NCc2cn(C)nc2C)cc1COc1ccc(Br)cc1	Nrf2 block 18µM, ELG1 DNA repair inconclusive
Cc1cn2c(=O)c(S(=O)(=O)NCc3ccc(F)cc3)c(C)nc2s1	none (no result: ELG1 DNA repair)
COc1ccccc1NC(=O)Nc1nc(CC(=O)Nc2ccc(F)cc2)cs1	ELG1 DNA repair inconclusive
CS(=O)(=O)N(CC(=O)N1CCN(Cc2ccc3c(c2)OCO3)CC1)Cc1ccc(Cl)cc1	Nrf2 block inconclusive, ELG1 DNA repair 12µM
Cc1cccc(NC(=O)c2ccc(N3C(=O)C4C5C=CC(C6CC56)C4C3=O)cc2)c1 (stereo not given)	Nrf2 block inconclusive, ELG1 DNA repair 8.2µM
CCCCC(=O)N(C)c1c(CC)nc2c(OCCC)cccn12	none (no result: Nrf2 block, A549 viability, ELG1 DNA repair)
COc1ccc(C(=O)O/N=C(/C)c2cccs2)cc1	Nrf2 activator 18µM (no result: Nrf2 block)
COc1ccc(C(=O)NC(=O)Nc2cc(C)ccn2)cc1	Nrf2 block 7.31µM, ELG1 DNA repair inconclusive
CC(C)(C)NS(=O)(=O)c1ccc(NC(=O)c2cc(-c3ccccc3)nc3ccccc23)cc1	Nrf2 block inconclusive, ELG1 DNA repair 23µM
O=C(Cn1nnc(-c2ccccc2)n1)N/N=C/c1cc([N+](=O)[O-])ccc1O	none
Cc1ccc(CNC(=O)c2cc(C)nn2-c2ccccc2)cc1	none
CCN1CCN(Cc2ccc(NC(=O)c3ccc(C)c(/C=C/c4cnc(Nc5cc(N6CCNCC6)nc(C)n5)cn4)c3)cc2C(F)(F)F)CC1	Nrf2 block 18.4µM, A549 viability inconclusive
O=C(NC(=S)Nc1ccc(NC(=O)c2cccs2)cc1)c1cc2ccccc2o1	Nrf2 block inconclusive
CCc1c(C)nc2ncnn2c1N1CCCC(C(=O)NCc2ccc3c(c2)OCO3)C1 (stereo not given)	Nrf2 block 10µM, ELG1 DNA repair inconclusive
N#Cc1c(-c2ccco2)cc(-c2ccccc2)[nH]c1=O	Nrf2 activator 2.5µM, ELG1 DNA repair inconclusive
COC(=O)c1ccc(C2SCC(=O)N2Cc2ccccc2)cc1 (stereo not given)	ELG1 DNA repair inconclusive
CCn1cc(C(=O)NCc2ccccc2)c(=O)c2cc(F)c(N3CCN(C(=O)c4ccco4)CC3)cc21	A549 viability inconclusive, ELG1 DNA repair 16µM (no result: Nrf2 block)
CN(C)CCCNC(=O)C(=O)NCC(c1ccc2c(c1)OCO2)N1CCOCC1 (stereo not given)	none (no result: Nrf2 block, ELG1 DNA repair)
COC(=O)c1sccc1NC(=O)c1ccco1	Nrf2 activator 11.2µM
COc1ccc(CNC(=O)N2CCN(C(=O)c3ccccc3)CC2)cc1	none
CC(C)N(Cc1ccccc1)C(=O)CN1C(=O)COc2ccc(S(=O)(=O)N3CCCCCC3)cc21	Nrf2 block inconclusive
Cc1ccc(N(C)S(=O)(=O)c2cccc(C(=O)OCC(=O)c3c(N)n(C)c(=O)n(C)c3=O)c2)cc1	Nrf2 block inconclusive, ELG1 DNA repair 16.4µM
CC(C)c1ccc(N=C(N)N=C(N)N)cc1	Nrf2 block inconclusive, ELG1 DNA repair 20.6µM
CCOC(=O)c1sc(=S)n(C)c1NC(=O)c1ccc(F)cc1	Nrf2 block 23.1µM, ELG1 DNA repair inconclusive
